Assay results as given in PubChem BioAssay (NCATS).
Results filed as inconclusive are left out. A call without a number means that no potency is given here. Calls of active or inactive are those of the source. Calls come from the whole dose curve; as a rule, active = well fitted cell-killing curve with a large enough effect; inconclusive = small, poorly fitted or top-dose-only effect; inactive = flat fitted curve, though single readings scatter.

experiment: Quantitative highthroughput screen to assess conditional lethalithy of P12 Ichikawa cells grown in RPMI1640 with untreated serum (RPMI+s) (AID 1963881); conditions: ATP luminescence, 48 h; Potency: viability; series mostly up to 45.8 µM; note: nearly all actives have a fitted effect of over 35% in size
Text: Assay Provider: Jason Cantor Ph.D.
Department of Biochemistry
University of Wisconsin-Madison, Madison, WI, USA
Chemical screening studies have identified drug sensitivities across hundreds of cancer cell lines but most putative therapeutics fail to translate. Discovery and development of drug candidates in models that more accurately reflect nutrient levels in human blood is a major challenge. Here we performed high-throughput screens in conventional versus Human Plasma-Like Medium (HPLM) to identify compounds that were "missed" when screening using the artificial culture condition. Sets of conditional anticancer compounds spanned phases of clinical development and included non-oncology drugs were assessed. […] We also traced conditional phenotypes for several chemotherapeutics to availability of HPLM-specific metabolites and confirmed others for compounds whose reported targets are encoded by nonessential genes. Our findings establish generalizable strategies for exploiting conditional lethality in HPLM to reveal therapeutic candidates and mechanisms of action in cancer cells.
Described herein are the results of each viability screens against three cell lines: NOMO1 (an acute myeloid leukemia cell line); P12-Ichikawa (a T-cell acute lymphoblastic leukemia); and SEM (a B-cell ALL). Each assay was screened using 3 different cell culture media: homemade human plasma-Like medium with 10% dialyzed fetal bovine serum (HPLM+ds); RPMI1640 with 10% untreated FBS and 5mM glucose (RPMI+s); and RPMI1640 with 10% dialyzed fetal bovine serum and 5 mM glucose (RPMI+ds).
PROTOCOL TABLE (as described by Inglese J, Shamu CE and Guy RK. 2007)
SEQUENCE No. (e.g., 1, 2, 3, etc.); […] (e.g., Cells, Incubation, Reagent, etc.); VALUE and DESCRIPTION.
1; Cells; 5 uL; white, solid bottom 1536-well Greiner assay plate.
2; Compounds; 23 nL; Kalypsis pin tool (Wako USA) equipped with a 1536-well pin head to transfer to the assay plates.
3; Incubation; 48 hours; 37C incubation.
4; Reagent; 3 uL; CellTiter Glo (Promega).
5; Incubation; 5 min, room temperature
6; Detection; Luminescence, Viewlux PerkinElmer.
NOTES (numbers refer to Sequence numbers above)
1. Briefly, 5 ul of cell reagent was dispensed using a Multidrop Combi Dispenser. The NOMO1 and SEM cells were plated at 500 cells/well and the P12-Ichikawa line at 1000 cells/well.
2. After seeding the cells, 23 nL of MIPE 4.1 library compounds (in DMSO) were added to each plate using a Kalypsys 1536 Pintool dispenser. Bortezomib at final concentration of […] and DMSO were added to each plate as positive and negative controls respectively. For each screen, MIPE 4.1 compounds were added over an eleven-point concentration range […] in 3-fold dilutions.
3. Each plate was covered with a stainless steel gasketed lid to prevent evaporation and incubated for 48 hour at 37C, 95% relative humidity, and 5% CO2.
4-5. Three microliter CellTilter-GloTM luminescent substrate mix (Promega) reagent was added to the assay plate and incubated at room temperature for 5 min.
6. The luminescence signal was measured using a ViewLux (PerkinElmer) multiplate reader with a 2 second exposure time per plate. Data for each compound were normalized as percent viability such that measurements for DMSO and the empty well controls in each plate were defined as 100% and 0%, respectively.
Potency is the fitted concentration of half-maximal effect.

Row | Structure (SMILES) | Potency
1 | C[C@@H]1CN(Cc2ccc(F)cc2)[C@@H](C)CN1C(=O)c1cc2c(C(=O)C(=O)N(C)C)cn(C)c2cc1Cl | inactive
2 | Cc1cn[nH]c1 | inactive
3 | NC[C@H](O)c1ccc(O)c(O)c1 | inactive
4 | CCC=CC[C@H]1C(=O)CC[C@@H]1CC(=O)OC | inactive
5 | O=C(CCCCCCC(=O)Nc1cccnc1)NO | 8.33 µM (active)
6 | C=CC(=O)Nc1cc2c(Nc3ccc(F)c(Cl)c3)ncnc2cc1OCCCN1CCOCC1 | 5.26 µM (active)
7 | CC(C)=CC[C@@H](O)C1=CC(=O)c2c(O)ccc(O)c2C1=O | 10.5 µM (active)
8 | CN(C)Cc1ccc(-c2nc3cccc4c3n2CCNC4=O)cc1 | inactive
9 | Nc1ncnc2c1ncn2[C@@H]1O[C@@H](CO)[C@H](O)[C@H]1O | inactive
10 | CC(C)(C)C(=O)Oc1ccc(S(=O)(=O)Nc2ccccc2C(=O)NCC(=O)O)cc1 | inactive
11 | Cc1cnc(Nc2ccc(CN3CCOCC3)cc2)nc1Nc1cccc(S(=O)(=O)NC(C)(C)C)c1 | 4.18 µM (active)
12 | COc1cc(OC)c(C=CS(=O)(=O)Cc2ccc(OC)c(NCC(=O)O)c2)c(OC)c1 | 0.235 µM (active)
13 | CC[C@@H]([C@H](C)O)n1ncn(-c2ccc(N3CCN(c4ccc(OCC5CO[C@@](Cn6cncn6)(c6ccc(F)cc6F)C5)cc4)CC3)cc2)c1=O (stereo not given in full) | inactive
14 | CN1CCN2c3ncccc3Cc3ccccc3C2C1 (stereo not given) | inactive
15 | COc1ccc2c3c1OC1C[C@@H](O)C=C[C@@]31CCN(C)C2 (stereo not given in full) | inactive
16 | CCNC(=O)CCCC=CC[C@@H]1[C@H](C=CC(O)CCc2ccccc2)[C@@H](O)C[C@@H]1O (stereo not given in full) | inactive
17 | O=C(Nc1nc2ccccc2n1CCN1CCOCC1)c1cccc([N+](=O)[O-])c1 | inactive
18 | CCOC(=O)C1=C(O)C(=O)N(Cc2ccccc2)C1 | inactive
19 | C[C@@H](N)C1CCC(C(=O)Nc2ccncc2)CC1 (stereo not given in full) | inactive
20 | Cc1nn(C)c2c1C(c1ccc(C(F)(F)F)cc1)C(C#N)=C(N)O2 (stereo not given) | inactive

Row | Structure (SMILES) | Potency
21 | N=C(N=C(N)N)N1CCOCC1 | inactive
22 | C[C@@H]1CN(CC(=O)N2CC(C)(C)c3ncc(Cc4ccc(F)cc4)cc32)[C@@H](CN2CCOC[C@H]2C)CN1 | inactive
23 | CC[C@]1(O)C[C@H]2CN(CCC3=c4ccccc4=N[C]3[C@@](C(=O)OC)(c3cc4c(cc3OC)N(C)[C@H]3[C@@](O)(C(N)=O)[C@H](O)[C@]5(CC)C=CCN6CC[C@]43[C@@H]65)C2)C1 | 0.0662 µM (active)
24 | Cc1coc2c1C(=O)C(=O)c1c-2ccc2c1CCCC2(C)C | inactive
25 | CN(C)CC(C)(C)CNc1nn2c(-c3ccccc3)nnc2cc1C1CCC1 | 16.6 µM (active)
26 | C[N+]1(C)[C@@H]2C[C@@H](OC(=O)C(O)(c3cccs3)c3cccs3)C[C@H]1[C@@H]1O[C@@H]12 | inactive
27 | CC(C)NCC(O)COc1ccc(COCCOC(C)C)cc1 (stereo not given) | inactive
28 | O=C(Nc1ccccc1-c1cn2c(CN3CCNCC3)csc2n1)c1cnc2ccccc2n1 | 26.4 µM (active)
29 | CCNC(=O)Nc1ccc2ncc(Nc3ccc(C)cc3)nc2n1 | inactive
30 | CCN1C[C@H](C)n2c(c(O)c3c(=O)n(Cc4ccc(F)c(Cl)c4)nc(C(=O)NC)c32)C1=O | inactive
31 | C[C@]12CCC3=C4CCC(=O)C=C4CC[C@@H]3[C@H]1CC[C@@]2(O)CC#N | inactive
32 | O=C1CCc2cc(OCCCCc3nnnn3C3CCCCC3)ccc2N1 | inactive
33 | O=C(O)CCC=CCC[C@@H]1[C@H](N2CCCCC2)[C@@H](O)C[C@@H]1OCc1ccc(-c2ccccc2)cc1 | inactive
34 | C[N+]1(C)[C@@H]2CC(OC(=O)[C@H](CO)c3ccccc3)C[C@H]1[C@H]1O[C@@H]12 (stereo not given in full) | inactive
35 | CCCCCCCCc1ccc(CCC(N)(CO)CO)cc1 | 18.7 µM (active)
36 | NC1=N[C@@]2(c3cc(NC(=O)c4ccc(F)cn4)ccc3F)COC[C@@H]2CS1 | 1.66 µM (active)
37 | N#Cc1cc(NC(=O)Nc2nnc(-c3ccncc3)s2)ccc1-c1cn[nH]c1 | inactive
38 | Cn1cc(-c2ccc3nnc(C(F)(F)c4ccc5ncccc5c4)n3n2)cn1 | inactive
39 | CCOc1cc(CC(=O)N[C@@H](CC(C)C)c2ccccc2N2CCCCC2)ccc1C(=O)O | 2.64 µM (active)
40 | O=C(NCc1ccncc1)C12C[C@H]3C[C@@H](C1)CC(c1ccc(Cl)cc1)(C3)C2 | 20.9 µM (active)
